# Source: PubChem BioAssay (several laboratories)
# Shown are actives, neighbours in structure and some others; about 2.1% of the full set was active somewhere.
# Sa RN4220 lethal: S. aureus RN4220 growth inhibition; inhibition, % (no concentration beside the values); 0.33% of 330,000 active; OD600, 16 h; in the data active = inhibition above about 85%;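 note: plate controls were untreated cells for no effect and reference antibiotic for full effect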
# CCHFV vOTU inh: blocks the CCHF virus ovarian tumor domain protease | CCHFV vOTU protease, Pep-AMC fluorescence | inhibition, % at 11.5 µM | 0.55% of 370,000 active | AID 651958; in the data active = inhibition above about 30%; note: 0% = vehicle wells with enzyme and 100% = no enzyme wells
# PrPC surface inh: cell surface PrPC inhibition, primary TR-FRET screen | P04156 | TR-FRET read-out | AID 720596 | inhibition, % at 13.8 µM | 0.43% of 370,000 active; in the data active = inhibition above about 24%; note: 0% = median of the test wells and 100% = reference compound wells
# PrP 5UTR inh: inhibition of PrP 5' UTR reporter expression; cell-based PrP 5' UTR mRNA reporter, plate reader; inhibition, % (test concentration not listed); 0.35% of 340,000 active; in the data active = inhibition above about 52%; note: 0 = median of the neutral control wells
# PfHsp40 yeast: compounds rescuing yeast from Plasmodium falciparum HSP40 toxicity; S. cerevisiae expressing PfHsp40, growth rescue, ATP luminescence; growth rescue, % at 12.5 µM; 0.68% of 340,000 active; AID 504582; in the data active = growth rescue above about 28%, passing the limit was not always enough;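 note: yeast W303a lacking pdr1 and pdr3 grown in galactose medium; growth measured after three days at 30 °C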
# Sa ugtP lethal: compounds lethal to S. aureus RN4220 ugtP deletion mutant; OD600 growth, 16 h; growth inhibition, % (test concentration not listed); 0.54% of 330,000 active; in the data active = growth inhibition above about 68%;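 note: plate controls were untreated wells for no effect and antibiotic for full effect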
# An asterisk follows results filed as active; nt = no result shown; + = active, no number.
SMILES,Sa RN4220 lethal,CCHFV vOTU inh,PrPC surface inh,PrP 5UTR inh,PfHsp40 yeast,Sa ugtP lethal
C=CCN1CCc2c(cc(O)c(O)c2Cl)C(c2ccccc2)C1 (stereo unspecified),6,-8,10,-2,46*,-5
CC=CC(=O)Nc1cccc(C2=NOC3(C2)CC(C(N)=O)N(C(=O)CC(c2ccccc2)c2ccccc2)C3)c1 (stereo unspecified),11,nt,nt,nt,nt,6
O=c1c2ccccc2c(-c2ccccc2)nn1Cc1c(Cl)cccc1Cl,-13,-3,6,1,1,96*
CN(C)c1nc(NCc2ccccc2)nc(NN=Cc2ccc(Cl)cc2Cl)n1,-5,nt,nt,nt,nt,-9
CC(=O)OC1C[C@@]2(C)C(CC(O)C3[C@@]4(C)CCC(O)C(C)C4CC[C@@]32C)C1=C(CCC=C(C)C)C(=O)O (stereo partly specified),100*,nt,nt,nt,nt,100*
N#C/C(=C\c1ccc[nH]1)C(=O)NCC1CCCO1 (stereo unspecified),2,13,-8,-29,0,0
CCCCCCCCCCn1c2c(c(=N)c3c1CCC3)CCC2,100*,14,48*,5,291*,100*
CC1(C)S[C@@H]2[C@H](NC(=O)[C@H](N)c3ccccc3)C(=O)N2[C@H]1C(=O)O,nt,-3,-3,-22,1,nt
NC(N)=N/N=C/c1ccc(OCc2ccccc2)cc1,nt,11,-22,-43,0,nt
Cc1cccc(NS(=O)(=O)c2ccc(-c3cnc(C4CC4)o3)cc2)c1C,6,14,18,79*,367*,-13
Nc1ccc(C(=O)OCC(=O)N2CCOCC2)cc1[N+](=O)[O-],2,-8,-22,-69,47*,-8
CC(C)(C)N1C(=O)C2C(c3ccc(Br)cc3)N3C(=O)N(c4cccc(Cl)c4)C(=O)[C@@]3(C)C2C1=O (stereo partly specified),4,nt,nt,nt,nt,5
CCC1=C(OC(=O)N(CC)CC)N2C(=O)OC(=NCCOC)[C@]2(Cc2ccccc2)C2C1=CCC1C(=O)N(CC(=O)OC)C(=O)C12 (stereo partly specified),3,nt,nt,nt,nt,1
CCCC(=O)Nc1nc2ccc(OCC)cc2s1,2,8,-1,-67,1,2
O=c1[nH]c2cc([N+](=O)[O-])ccc2c2ccccc12,nt,-6,-25,-6,0,nt
O=C(O)COc1ccccc1C=NNC(=O)CSc1nc2ccccc2n1Cc1ccc(Cl)cc1,6,nt,nt,nt,nt,-4
COc1ccccc1/C=C1\SC(=S)N(CCC(=O)NNC(=O)c2ccccc2O)C1=O,21,nt,nt,-19,105*,-10
COC(=O)C1=C(c2ccc(C(C)=O)cc2)CC2CCC1N2C(=O)NCc1ccco1 (stereo unspecified),7,nt,nt,nt,nt,8
Cc1ccc(C(=O)Nc2ccc(CC(=O)O)cc2)o1,6,2,-5,-21,-1,-1
CCCCn1c(=O)c(C(=O)Nc2cnccn2)c(O)c2ccccc21,68,8,3,-35,0,83*
S=c1[nH]ncn1N=Cc1cccc(Oc2ccccc2)c1,5,nt,nt,nt,nt,9
O=C1NC(=O)C(=Cc2ccccc2OCCOc2ccc([N+](=O)[O-])cc2)C(=O)N1,28,nt,nt,-20,45*,-4
CC(=O)/C(C#N)=C1\NC(=O)C(Cc2ccccc2Cl)S1 (stereo unspecified),27,18,8,3,39*,18
CCCCOc1ccc(CCN)cc1Cl,4,-14,7,0,0,0
O=C(Cn1cncn1)NN=Cc1cc([N+](=O)[O-])ccc1O,88*,nt,nt,nt,nt,76
SMILES,Sa RN4220 lethal,CCHFV vOTU inh,PrPC surface inh,PrP 5UTR inh,PfHsp40 yeast,Sa ugtP lethal
COCCCn1[nH]c2c3c(ccc2c1=O)C(=O)c1ccccc1C3=O,86*,3,-20,-27,0,84*
CC(=O)Oc1cc2cccc(OC(C)=O)c(=O)c2c(OC(C)=O)c1OC(C)=O,20,nt,nt,-19,158*,3
O=C(N[C@@H](Cc1ccccc1)C(=O)CCl)OCc1ccccc1,nt,2,8,-3,320*,nt
COc1ccccc1Nc1nc(NCc2ccco2)c2ccccc2n1,-5,-2,8,nt,nt,-33
O=C(COc1ccccc1Cl)Nc1ccc(C(=O)N2CCCCC2)cc1,5,-1,4,-11,-1,7
CCOc1ccc(N2C(=O)Nc3ccccc3C2(O)C(=O)NCc2ccc(C)cc2)cc1 (stereo unspecified),100,-10,3,-1,-1,+
CCOC(=O)Cc1cc(=O)n(-c2nc3ccccc3s2)[nH]1,33,14,1,-9,140*,8
CC(C)(C)OC(=O)CC1CC=CCC(CC(=O)N(CCO)Cc2ccccc2)C(=O)N2CCCC2COC1=O (stereo unspecified),6,nt,nt,nt,nt,3
CCCCCc1ccc(OCCC[n+]2ccccc2)c(CCCCC)c1,99*,8,8,-12,6,100*
CCOC(=O)COc1ccccc1/C=C\[N+](=O)[O-],nt,nt,nt,-24,71*,nt
CC(C)Oc1ccc(Cc2cnc(N)nc2N)cc1,17,-2,-3,-20,0,91*
CC(=O)c1ccc(NC(=O)c2ccc3nc(C)sc3c2)cc1,3,2,4,-35,3,5
COc1cc(C=NNC(=O)CCN2CCN(C)CC2)cc2c1OCO2,3,nt,nt,nt,nt,2
CNC(=O)c1cc(Cl)c(OC)c(OC)c1,4,-6,-6,-18,-1,9
CCOC(=O)Cn1cc(C=NNC(=O)CC#N)c2ccccc21,0,nt,nt,nt,nt,13
CC(C)(C)OC(=O)C[C@H]1C/C=C\C[C@H](CC(=O)NCCO)C(=O)N2CCC[C@@H]2COC1=O,nt,-10,-5,-4,41*,nt
NC(N)=NN=Cc1ccc(OCc2ccc(Cl)cc2Cl)cc1,100*,nt,nt,nt,nt,101*
Cc1[nH]ccc(=O)c1OCc1c(Cl)cccc1Cl,2,-10,-2,8,0,0
CN1C(=O)C2C(C1=O)C(c1ccc(F)cc1)N1C(=O)c3ccccc3NC(=O)C21 (stereo unspecified),5,nt,nt,nt,nt,6
CCCCCCCCOc1ccc(C2CC(=O)NC2=O)cc1 (stereo unspecified),-1,9,-2,-8,66*,93*
Cc1nc2ccc(NC(=O)c3cccs3)cc2s1,2,15,11,-51,37*,25
CCC1Cc2cc(O)ccc2C2=C1c1ccc(O)cc1CC2CC (stereo unspecified),98*,nt,nt,nt,nt,89
